This is one part of a sample in which hits are shown more often than they occur.
DT40 TDP1 no CPT: qHTS for Inhibitors of human tyrosyl-DNA phosphodiesterase 1 (TDP1): qHTS in cells in absence of CPT. DT40 Tdp1-/- hTDP1 cells, no CPT, ATP luminescence, 48 h. Potency, µM (highest dose often 46.2 µM), hits mostly inhibitors. actives 15% (n = 420,000); note: nearly all actives have a fitted effect of over 55% in size
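No-CPT arm: Tdp1-/-;hTDP1 DT40 cells (400/well) plus compounds, incubated ≥48 hr at 37 °C. Readout CellTiter-Glo luminescence.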
DT40 TDP1 CPT: growth inhibition of DT40 Tdp1-/-;hTDP1 cells with camptothecin (screen for TDP1 inhibitors) | chicken DT40 Tdp1-/-;hTDP1 cells + 20 nM CPT, ATP luminescence, 48 h | Potency, µM (highest dose often 46.2 µM), most hits filed as inhibitors | actives 12% (n = 420,000) | AID 686979; note: nearly all actives have a fitted effect of over 55% in size
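Chicken DT40 Tdp1-/- cells complemented with human TDP1, 400 cells/well, exposed to compounds plus 20 nM camptothecin for at least 48 h at 37 C; viability read as ATP content by CellTiter-Glo luminescence.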
HT1080 IDH1KD tx: kills HT-1080 cells with IDH1 knockdown; actives 2% (n = 360,000); Potency, µM (doses to about 46.1 µM), usual class: cytotoxic; HT-1080 IDH1 knockdown viability, ATP luminescence, 48 h
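Luminescent ATP read-out (CellTiter-Glo, 10 min at room temperature) after 48 h compound exposure at 37 °C gave viability of IDH1-knockdown HT-1080 cells. Activity was normalised to DMSO and cell-free wells, then fitted as concentration-response curves.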
IL-1B inflam inh: inflammasome signaling inhibition, IL-1 beta readout; actives 4.7% (n = 360,000); THP-1 LPS/ATP IL-1B secretion, AlphaLISA, 16 h; active compounds read low; activity change, % at 57.5 µM; AID 743279; in the data active = activity change below about -50%; inconclusive = mostly about -30% to -49%
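Secreted IL-1B measured by AlphaLISA bead assay after 16 h compound exposure of THP-1 cells; compounds (final up to 57.5 uM) added 1 h before LPS (250 ng/mL) and ATP (1.25 mM) stimulation; lower signal means less secretion.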
HT1080-NT tox: kills 2HG-producing HT-1080-NT fibrosarcoma cells. HT-1080-NT fibrosarcoma viability, CellTiter-Glo ATP luminescence, 48 h. Potency, µM (doses to about 46.1 µM), usual class: cytotoxic. actives 1.6% (n = 360,000). AID 686970;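 note: NT is the 2HG producing partner of a matched IDH1 knockdown line; nearly all actives have a fitted effect of over 55% in size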
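HT-1080-NT fibrosarcoma cells (2HG-overproducing), 750 cells/well in RPMI with 5% FBS, dosed after 2 h and incubated 48 h at 37C. CellTiter-Glo luminescence normalized to DMSO and no-cell wells; concentration-response curves fitted and classed.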
12-LOX inh: inhibitors of human 12S-lipoxygenase ALOX12; AID 1671190; purified 12hLO, xylenol orange hydroperoxide absorbance; actives 1.1% (n = 580,000); Potency, µM (doses to about 108 µM), actives largely listed as inhibitors
Target sequence (P18054 whole entry, looked up): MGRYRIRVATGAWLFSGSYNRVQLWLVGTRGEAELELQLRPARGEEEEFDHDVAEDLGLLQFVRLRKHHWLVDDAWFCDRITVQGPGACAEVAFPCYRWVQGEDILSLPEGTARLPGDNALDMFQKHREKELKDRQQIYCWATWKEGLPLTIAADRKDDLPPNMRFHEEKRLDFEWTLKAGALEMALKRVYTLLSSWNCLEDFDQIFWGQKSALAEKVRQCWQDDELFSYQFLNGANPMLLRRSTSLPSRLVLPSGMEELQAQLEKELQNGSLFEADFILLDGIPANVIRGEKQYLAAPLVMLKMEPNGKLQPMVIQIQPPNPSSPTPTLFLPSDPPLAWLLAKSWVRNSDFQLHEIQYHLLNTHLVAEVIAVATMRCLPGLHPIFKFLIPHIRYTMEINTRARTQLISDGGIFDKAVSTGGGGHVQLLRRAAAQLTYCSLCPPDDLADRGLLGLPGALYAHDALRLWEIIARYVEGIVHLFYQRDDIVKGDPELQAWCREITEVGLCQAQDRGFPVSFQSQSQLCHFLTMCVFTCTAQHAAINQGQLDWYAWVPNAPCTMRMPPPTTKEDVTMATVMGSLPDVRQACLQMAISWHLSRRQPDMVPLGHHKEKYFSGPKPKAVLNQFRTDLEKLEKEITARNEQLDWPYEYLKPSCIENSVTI
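Purified human 12hLO (150 nM final) in 25 mM Hepes, 0.01% Triton X-100, pH 7.0 was preincubated 15 min at room temperature with compound. Then 40 uM arachidonic acid was added, 30 min. Hydroperoxide was read by Fe-XO absorbance ratio 573/405 nm.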
Hits are given with their value; 0 = inactive; ? = inconclusive; - = no result given. Unless noted, calls come from the whole dose curve; as a rule, active = well fitted curve in the direction sought with a large enough effect; inconclusive = small, poorly fitted or top-dose-only effect, or another doubt; inactive = no such curve, though single readings can be large; an effect the other way counts as inactive or inconclusive.

SMILES | DT40 TDP1 no CPT | DT40 TDP1 CPT | HT1080 IDH1KD tx | IL-1B inflam inh | HT1080-NT tox | 12-LOX inh
C(=C\c1ccnc2ccccc12)/c1ccc(N(Cc2ccccc2)Cc2ccccc2)cc1 | 12.6µM | 12.6µM | - | - | - | -
Cc1ccc(NC(=O)c2ncn(CCCNCCCc3ccccc3)n2)cc1C | 20.6µM | ? | ? | 0 | 0 | 0
C=CC(COCc1ccccc1)N([C@@H](Cc1ccccc1)C(=O)OC)S(=O)(=O)c1ccccc1Br (some centres not stated) | 23µM | ? | 0 | 0 | 0 | 0
COc1ccc(-c2nc(-c3ccccc3)c(-c3ccc(O)cc3)[nH]2)cc1 | 8.2µM | 13µM | - | - | - | ?
CN(Cc1ccnc2ccccc12)C(=O)c1cn(Cc2ccc(Cl)cc2)nn1 | - | - | - | - | - | 0
COc1ccc(C2=NN(C(=O)CCC(=O)O)C(c3ccccc3)C2)cc1 (configuration not stated) | 0 | 0 | 0 | 0 | 0 | 0
COc1ccc(NC(=O)C2Cc3c(-c4ccco4)ccnc3O2)cc1OC (configuration not stated) | ? | 23.1µM | 0 | 0 | 0 | 0
CCOC(=O)CNC(c1ccccc1)c1cc(Br)ccc1NC(=O)OCC (configuration not stated) | ? | ? | 0 | 0 | 0 | 0
COc1ccccc1Nc1nnc(SCc2cc(=O)n3ccsc3n2)s1 | 23µM | ? | ? | 0 | ? | 0
O=C(C1=C[C@@H](c2coc3ccccc3c2=O)C[C@@H](OCc2ccc(CO)cc2)O1)N1CCN(Cc2ccccc2)CC1 | ? | 18.4µM | 0 | ? | 0 | -
Cc1cc2ncc(C(=O)NC3CCCCCC3)cn2n1 | - | - | - | - | - | 0
CS(=O)(=O)c1ncc(Cl)c(C(=O)N(Cc2ccc(Cl)cc2)Cc2ccco2)n1 | 1.3µM | 0.65µM | - | - | - | 0
COC(=O)C1=CO[C@@H](OC2OC(CO)C(O)C(O)C2O)[C@@H]2[C@@H](C)[C@@H](O)C[C@H]12 (some centres not stated) | 0 | 0 | 0 | 0 | 0 | 0
Cc1ccc2[nH]c(=O)c(CN(Cc3ccco3)S(=O)(=O)c3c(C)ccc4nsnc34)cc2c1 | ? | ? | 0 | -58 | 0 | 0
O=C(NCCC1CCN(C(=O)Nc2ccc(F)cc2F)CC1)C1CCCC1 | - | - | - | - | - | 0
COc1ccc2oc(=O)c(S(=O)(=O)N3CCCC(C)C3)cc2c1 (configuration not stated) | - | - | - | - | - | 0
Cc1sc(NC(=O)CC(C)(C)C)c(C#N)c1C | - | - | - | - | - | 12.6µM
Cc1ccccc1C(=O)N1CCC(C(=O)NCc2ccc(Cl)cc2)CC1 | ? | ? | 0 | 0 | 0 | 0
CCCOc1ccc(-c2c(C(=O)N/N=C/c3ccncc3)nnn2-c2nonc2N)cc1 | 0 | 0 | ? | -54 | ? | 0
Cc1cc(Cl)ccc1OCC(=O)NNC(=O)c1ccco1 | 0 | 0 | 0 | 0 | 0 | 0
COc1ccc(-n2c(-c3ccccc3)nnc2-c2ccc(Cl)cc2)cc1 | ? | 0 | 0 | 0 | 0 | 0
C/C(=N\NC(=O)c1c(Cl)c(C)nn1C)c1cccc(NC(=O)c2cccc(F)c2)c1 | 23µM | ? | 0 | 0 | 0 | 0
COc1ccc(OC)c(C2CCCN2C(=O)c2csc(-c3ccsc3)n2)c1 (configuration not stated) | - | - | - | - | - | 0
Nc1nonc1-c1nc2ccccc2n1CC(=O)N1CCN(c2ccc(F)cc2)CC1 | 13µM | ? | 0 | 0 | 0 | 0
CN(CCc1ccccc1)C(=O)c1ccc(NC(=O)Cc2cccc(NC(=O)C3CCN(C(=O)C4CC4)CC3)c2)cc1 | 0 | 0 | 0 | 0 | 0 | 0
SMILES | DT40 TDP1 no CPT | DT40 TDP1 CPT | HT1080 IDH1KD tx | IL-1B inflam inh | HT1080-NT tox | 12-LOX inh
Cc1ccc(SCCN2CCC(C(C)(C)C)CCC2=O)cc1 (configuration not stated) | ? | 9.2µM | 0 | 0 | 0 | 0
COc1ccc(CCNC(=O)c2ccc3c(c2)N(Cc2ccccc2F)C(=O)c2ccccc2S3(=O)=O)cc1OC | 10.3µM | 16.4µM | - | - | - | 0
COc1ccc(C(=O)c2cn(Cc3ccccc3F)c3ccc(F)cc3c2=O)cc1 | 20.6µM | ? | - | - | - | 0
COc1cc(C2CC(=O)c3cnc(N4CCN(Cc5ccccc5)CC4)nc3C2)cc(OC)c1OC (configuration not stated) | 7.31µM | 7.31µM | 0 | 0 | 0 | 0
O=S1(=O)N[C@H](Cc2ccccc2)COc2cc(N3CCN(Cc4ccccc4F)CC3)ccc21 | 16µM | ? | 0 | 0 | 0 | 0
Nc1ncccc1CN1CC[C@@H]2OCC(=O)N(Cc3ccc(O)cc3)[C@H]2CC1 | - | - | - | - | - | 0
O=C(CCN1CCC(c2ccccc2)C1)c1ccc2ccccc2c1 (configuration not stated) | - | - | - | - | - | 15.8µM
Cc1ccc2[nH]c(=O)c(CN(Cc3cccs3)C(=S)NCc3ccco3)cc2c1 | 16µM | ? | 0 | 0 | 0 | ?
Cc1oc2cc(OC(C)C(=O)Nc3ccc4c(c3)OCCO4)ccc2c(=O)c1-c1ccccc1 (configuration not stated) | - | - | - | - | - | 0
Cc1nn(C)c(Nc2ccc(Br)cc2)c1Br | 18.4µM | 14.6µM | ? | -54.6 | 0 | 0
COc1ccc(NC(=O)c2ccc3c(c2)N(C)C2CCCCN2C3=O)cc1OC (configuration not stated) | - | - | - | - | - | 0
COc1ccc(CNC(=O)C2(C)Cc3c(-c4ccccc4)ccnc3O2)cc1OC (configuration not stated) | ? | ? | 0 | 0 | 0 | 0
Cc1cc(NCCCCO)n2c(nc3ccccc32)c1C#N | 0 | 0 | ? | 0 | 0 | 0
COc1ccccc1CNC(=O)c1cccc(S(=O)(=O)N(C)c2ccccc2)c1 | ? | 25.9µM | 0 | 0 | 0 | 0
O=C(NS(=O)(=O)Nc1ccc(Br)cn1)c1c[nH]c2ccccc12 | 0 | 0 | 0 | 0 | 0 | 0
CCN(CC)CCCNc1nc2ccccc2c2[nH]c3ccc(OC)cc3c12 | 2.91µM | 5.17µM | 20.6µM | -98.1 | ? | 44.7µM
C(=Nc1ccccc1)c1ccc(-c2cccs2)s1 | - | - | - | - | - | 0
CCOC(=O)C1=C(COC(=O)/C=C/c2ccc(SC)cc2)NC(=O)NC1C (configuration not stated) | ? | 0 | 0 | 0 | 0 | 0
CCOC(=O)c1ccc(NC(=O)c2nc[nH]c2C(=O)N[C@@H](CC(C)C)C(=O)OC(C)(C)C)cc1 | ? | ? | 0 | 0 | 0 | 0
O=C(Nc1cccc(-c2nc3ccccc3o2)c1)c1ccc(Cl)c([N+](=O)[O-])c1 | - | - | - | - | - | 0
CCN(CC)CC(=O)c1c[nH]c2ccc(C)cc12 | 23.1µM | 20.6µM | 0 | 0 | 0 | ?
